# Legend:
# POU1 (OCT1 POU domain) = POU1 (OCT1 POU domain) (human, UniProt P14859 260-458); assay: EMSA-SELEX-seq; no BOB1; 20 mM Tris-HCl pH 7.6, 140 mM NaCl, 10% glycerol, 0.5 mM EDTA, 0.05% Triton X-100, 0.1 mg/mL BSA, 0.1 mg/mL poly(dI-dC), 5 mM DTT, room temperature, 20 min; high values mean tight binding; settings: protein: recombinant; dsDNA, one strand shown
# Summary of the method: (§1)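 Binding preference is the percentage of sequenced 8-mers matching a motif pattern. Tagged POU-domain proteins expressed in E. coli BL21 were purified under denaturing conditions and renatured. For binding, 30 ng protein met 300 ng of a PCR-amplified double-stranded random 35-nt library, with or without 28 ng coactivator protein, in 20 μL Tris–HCl pH 7.6 binding buffer for 20 min at RT. Complex bands were cut from native 6% PAGE, eluted and PCR-amplified over four rounds, then Illumina-sequenced.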
# POU2 (OCT2 POU domain) = molecular target: T1, POU2 (OCT2 POU domain) (human, UniProt P09086 175-386); assay: as above; settings: protein: recombinant; dsDNA, one strand shown
# T1 sequence: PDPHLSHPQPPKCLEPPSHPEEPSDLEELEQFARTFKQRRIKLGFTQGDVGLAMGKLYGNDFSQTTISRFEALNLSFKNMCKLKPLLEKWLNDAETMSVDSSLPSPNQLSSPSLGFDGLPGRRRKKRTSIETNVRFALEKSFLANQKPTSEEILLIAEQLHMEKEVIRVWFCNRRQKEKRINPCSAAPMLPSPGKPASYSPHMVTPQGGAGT
# Summary of the method: as §1
# [1] = molecular target: POU1 (OCT1 POU domain);BOB1 (OBF1, OCA-B) (human;human, UniProt P14859;Q16633 260-458;1-256, |); assay: EMSA-SELEX-seq; with BOB1 (ternary complex band); 20 mM Tris-HCl pH 7.6, 140 mM NaCl, 10% glycerol, 0.5 mM EDTA, 0.05% Triton X-100, 0.1 mg/mL BSA, 0.1 mg/mL poly(dI-dC), 5 mM DTT, room temperature, 20 min; high values mean tight binding; settings: protein: recombinant;recombinant; copies: 1;1; dsDNA, one strand shown
# Summary of the method: as §1
# [2] = molecular target: T2, POU2 (OCT2 POU domain);BOB1 (OBF1, OCA-B) (human;human, UniProt P09086;Q16633 175-386;1-256, |); assay: as above; settings: protein: recombinant;recombinant; copies: 1;1; dsDNA, one strand shown
# T2 sequence 1: T1 sequence
# T2 sequence 2: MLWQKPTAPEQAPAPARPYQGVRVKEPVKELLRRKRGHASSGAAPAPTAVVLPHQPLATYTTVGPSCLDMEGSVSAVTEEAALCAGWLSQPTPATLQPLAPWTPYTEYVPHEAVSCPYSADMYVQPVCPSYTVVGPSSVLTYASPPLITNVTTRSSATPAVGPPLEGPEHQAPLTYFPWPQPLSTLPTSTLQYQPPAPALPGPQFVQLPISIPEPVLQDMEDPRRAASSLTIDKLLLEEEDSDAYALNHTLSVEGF
# Summary of the method: as §1
# Sequence of POU1 (OCT1 POU domain) (P14859 260-458): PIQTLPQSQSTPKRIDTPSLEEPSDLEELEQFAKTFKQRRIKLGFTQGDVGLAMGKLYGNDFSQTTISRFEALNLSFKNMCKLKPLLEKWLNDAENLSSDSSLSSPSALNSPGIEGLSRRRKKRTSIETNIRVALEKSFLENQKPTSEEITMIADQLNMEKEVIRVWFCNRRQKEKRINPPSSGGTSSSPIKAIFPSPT
Sequence,binding signal (POU1 (OCT1 POU domain)),binding signal (POU2 (OCT2 POU domain)),binding signal [1],binding signal [2]
ACTACAAA,0.0214 % of ANNNNAAN 8-mers,0.0391 % of ANNNNAAN 8-mers,0.0285 % of ANNNNAAN 8-mers,0.0256 % of ANNNNAAN 8-mers
AACTGAAC,0.0179 % of ANNNNAAN 8-mers,0.019 % of ANNNNAAN 8-mers,0.0168 % of ANNNNAAN 8-mers,0.0182 % of ANNNNAAN 8-mers
ACCAAAAA,0.0336 % of ANNNNAAN 8-mers,0.0328 % of ANNNNAAN 8-mers,0.0425 % of ANNNNAAN 8-mers,0.0256 % of ANNNNAAN 8-mers
AATTAAAC,0.14 % of ANNNNAAN 8-mers,0.194 % of ANNNNAAN 8-mers,0.0905 % of ANNNNAAN 8-mers,0.0966 % of ANNNNAAN 8-mers
AGTGGAAC,0.0267 % of ANNNNAAN 8-mers,0.0207 % of ANNNNAAN 8-mers,0.0281 % of ANNNNAAN 8-mers,0.0314 % of ANNNNAAN 8-mers
AGTGTAAG,0.032 % of ANNNNAAN 8-mers,0.0443 % of ANNNNAAN 8-mers,0.0406 % of ANNNNAAN 8-mers,0.0421 % of ANNNNAAN 8-mers
ATAACAAT,0.0622 % of ANNNNAAN 8-mers,0.088 % of ANNNNAAN 8-mers,0.0496 % of ANNNNAAN 8-mers,0.0735 % of ANNNNAAN 8-mers
ATGTGAAA,0.0671 % of ANNNNAAN 8-mers,0.0748 % of ANNNNAAN 8-mers,0.0687 % of ANNNNAAN 8-mers,0.0718 % of ANNNNAAN 8-mers
ATGCTAAC,0.0671 % of ANNNNAAN 8-mers,0.0949 % of ANNNNAAN 8-mers,0.0347 % of ANNNNAAN 8-mers,0.0495 % of ANNNNAAN 8-mers
AAGCTAAC,0.0137 % of ANNNNAAN 8-mers,0.0178 % of ANNNNAAN 8-mers,0.0191 % of ANNNNAAN 8-mers,0.0215 % of ANNNNAAN 8-mers
ACCGAAAT,0.0404 % of ANNNNAAN 8-mers,0.0426 % of ANNNNAAN 8-mers,0.0437 % of ANNNNAAN 8-mers,0.0479 % of ANNNNAAN 8-mers
AGAGGAAA,0.069 % of ANNNNAAN 8-mers,0.0667 % of ANNNNAAN 8-mers,0.0687 % of ANNNNAAN 8-mers,0.0619 % of ANNNNAAN 8-mers
AACGAAAA,0.0522 % of ANNNNAAN 8-mers,0.0529 % of ANNNNAAN 8-mers,0.0597 % of ANNNNAAN 8-mers,0.0462 % of ANNNNAAN 8-mers
AGGTGAAC,0.021 % of ANNNNAAN 8-mers,0.0259 % of ANNNNAAN 8-mers,0.0222 % of ANNNNAAN 8-mers,0.0264 % of ANNNNAAN 8-mers
AGAGAAAG,0.0442 % of ANNNNAAN 8-mers,0.0501 % of ANNNNAAN 8-mers,0.0375 % of ANNNNAAN 8-mers,0.038 % of ANNNNAAN 8-mers
ACAGCAAT,0.0286 % of ANNNNAAN 8-mers,0.0288 % of ANNNNAAN 8-mers,0.0281 % of ANNNNAAN 8-mers,0.0215 % of ANNNNAAN 8-mers
ATTTTAAC,0.0812 % of ANNNNAAN 8-mers,0.0921 % of ANNNNAAN 8-mers,0.0652 % of ANNNNAAN 8-mers,0.0652 % of ANNNNAAN 8-mers
ATGTAAAA,0.714 % of ANNNNAAN 8-mers,0.496 % of ANNNNAAN 8-mers,0.631 % of ANNNNAAN 8-mers,0.618 % of ANNNNAAN 8-mers
ATCTCAAC,0.0252 % of ANNNNAAN 8-mers,0.027 % of ANNNNAAN 8-mers,0.0254 % of ANNNNAAN 8-mers,0.0264 % of ANNNNAAN 8-mers
AGATTAAT,0.147 % of ANNNNAAN 8-mers,0.207 % of ANNNNAAN 8-mers,0.0901 % of ANNNNAAN 8-mers,0.106 % of ANNNNAAN 8-mers
ATAGCAAT,0.0515 % of ANNNNAAN 8-mers,0.0495 % of ANNNNAAN 8-mers,0.0445 % of ANNNNAAN 8-mers,0.0487 % of ANNNNAAN 8-mers
ACCGCAAA,0.0179 % of ANNNNAAN 8-mers,0.0167 % of ANNNNAAN 8-mers,0.018 % of ANNNNAAN 8-mers,0.0124 % of ANNNNAAN 8-mers
ACTTCAAG,0.0194 % of ANNNNAAN 8-mers,0.0236 % of ANNNNAAN 8-mers,0.0168 % of ANNNNAAN 8-mers,0.0256 % of ANNNNAAN 8-mers
AATGGAAC,0.0439 % of ANNNNAAN 8-mers,0.0466 % of ANNNNAAN 8-mers,0.0449 % of ANNNNAAN 8-mers,0.0528 % of ANNNNAAN 8-mers
ATAGGAAA,0.131 % of ANNNNAAN 8-mers,0.112 % of ANNNNAAN 8-mers,0.213 % of ANNNNAAN 8-mers,0.146 % of ANNNNAAN 8-mers
AGGGCAAG,0.0294 % of ANNNNAAN 8-mers,0.0322 % of ANNNNAAN 8-mers,0.0332 % of ANNNNAAN 8-mers,0.0363 % of ANNNNAAN 8-mers
ATACTAAC,0.0347 % of ANNNNAAN 8-mers,0.0293 % of ANNNNAAN 8-mers,0.0304 % of ANNNNAAN 8-mers,0.0396 % of ANNNNAAN 8-mers
AGGGGAAC,0.0416 % of ANNNNAAN 8-mers,0.0414 % of ANNNNAAN 8-mers,0.0355 % of ANNNNAAN 8-mers,0.0487 % of ANNNNAAN 8-mers
ATCAAAAG,0.045 % of ANNNNAAN 8-mers,0.0414 % of ANNNNAAN 8-mers,0.0581 % of ANNNNAAN 8-mers,0.0388 % of ANNNNAAN 8-mers
AGCGTAAT,0.0591 % of ANNNNAAN 8-mers,0.0748 % of ANNNNAAN 8-mers,0.0382 % of ANNNNAAN 8-mers,0.0611 % of ANNNNAAN 8-mers
